# Data published in PMC7862700, “An all-to-all approach to the identification of sequence-specific readers for epigenetic DNA modifications on cytosine”.
# What was measured:
# Assay in all cases: DAPPL (digital affinity profiling via proximity ligation, sequencing); 10 mM Tris-HCl pH 7.5, 50 mM NaCl, 1 mM DTT, 4% glycerol, room temperature, 30 min; GST-TFs on glutathione beads, 16-mer random dsDNA library, 0.1% formaldehyde crosslink after washing; high values mean tight binding
# FLI1 = target: T1, FLI1 (Homo sapiens, UniProt Q01543 1-452); settings: protein: recombinant; tags: N-terminal GST; dsDNA, one strand shown
# T1 sequence: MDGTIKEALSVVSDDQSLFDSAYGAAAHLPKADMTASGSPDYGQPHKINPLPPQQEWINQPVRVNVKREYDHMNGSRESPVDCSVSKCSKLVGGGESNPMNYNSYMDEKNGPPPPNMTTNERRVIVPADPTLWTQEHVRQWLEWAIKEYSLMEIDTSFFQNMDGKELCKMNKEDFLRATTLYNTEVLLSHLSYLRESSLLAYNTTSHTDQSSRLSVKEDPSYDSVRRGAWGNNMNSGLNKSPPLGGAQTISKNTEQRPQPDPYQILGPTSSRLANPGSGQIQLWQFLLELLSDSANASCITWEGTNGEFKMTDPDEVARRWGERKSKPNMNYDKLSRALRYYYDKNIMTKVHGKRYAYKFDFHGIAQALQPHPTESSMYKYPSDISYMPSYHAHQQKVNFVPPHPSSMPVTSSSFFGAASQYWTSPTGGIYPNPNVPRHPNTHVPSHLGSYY
# Summary of the method: (§1)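 A tag-only sample was pooled with DNA-barcoded human transcription factors that had been expressed in yeast as GST fusions and captured on glutathione beads. The pools were incubated for 30 min at room temperature with 200 nmole of a random double-stranded 16-mer DNA library in Tris/NaCl/DTT/glycerol buffer, then washed, crosslinked with 0.1% formaldehyde, proximity-ligated (BsaI/T4 ligase, 1 h, 37 °C), PCR-amplified and sequenced on an Illumina NextSeq500. Binding signal is each hexamer's read frequency for a factor divided by its frequency for the tag-only sample.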
# ELK1 = target: T2, ELK1 (Homo sapiens, UniProt P19419 1-428); settings: protein: recombinant; tags: N-terminal GST; dsDNA, one strand shown
# T2 sequence: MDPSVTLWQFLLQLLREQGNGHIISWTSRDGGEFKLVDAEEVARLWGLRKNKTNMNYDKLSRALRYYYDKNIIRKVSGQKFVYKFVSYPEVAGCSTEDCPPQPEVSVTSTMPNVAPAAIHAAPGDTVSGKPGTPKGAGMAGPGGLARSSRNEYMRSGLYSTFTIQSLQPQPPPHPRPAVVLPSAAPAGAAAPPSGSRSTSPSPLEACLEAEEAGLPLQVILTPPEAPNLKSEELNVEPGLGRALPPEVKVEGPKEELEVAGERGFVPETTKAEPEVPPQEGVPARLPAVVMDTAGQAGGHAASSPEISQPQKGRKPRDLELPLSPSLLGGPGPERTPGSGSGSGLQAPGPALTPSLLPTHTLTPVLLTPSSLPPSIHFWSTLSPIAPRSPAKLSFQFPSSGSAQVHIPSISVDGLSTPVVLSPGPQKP
# Summary of the method: as §1
# GABPA = target: T3, GABPA (Homo sapiens, UniProt Q06546 1-454); settings: protein: recombinant; tags: N-terminal GST; dsDNA, one strand shown
# T3 sequence: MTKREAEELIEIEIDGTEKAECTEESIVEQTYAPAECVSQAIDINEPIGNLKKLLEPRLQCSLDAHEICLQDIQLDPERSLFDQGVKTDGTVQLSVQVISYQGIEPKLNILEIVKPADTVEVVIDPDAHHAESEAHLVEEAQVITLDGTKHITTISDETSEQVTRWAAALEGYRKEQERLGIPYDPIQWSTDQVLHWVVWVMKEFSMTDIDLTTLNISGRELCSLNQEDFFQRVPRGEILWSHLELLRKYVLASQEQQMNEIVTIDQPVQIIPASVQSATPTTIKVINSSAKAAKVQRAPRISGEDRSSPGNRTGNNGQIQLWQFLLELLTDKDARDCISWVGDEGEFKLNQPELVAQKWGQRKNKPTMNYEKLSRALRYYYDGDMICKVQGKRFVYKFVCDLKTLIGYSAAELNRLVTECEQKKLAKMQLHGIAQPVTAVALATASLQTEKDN
# Summary of the method: as §1
# ERG = target: T4, ERG (Homo sapiens, UniProt P11308 1-479); settings: protein: recombinant; tags: N-terminal GST; dsDNA, one strand shown
# T4 sequence: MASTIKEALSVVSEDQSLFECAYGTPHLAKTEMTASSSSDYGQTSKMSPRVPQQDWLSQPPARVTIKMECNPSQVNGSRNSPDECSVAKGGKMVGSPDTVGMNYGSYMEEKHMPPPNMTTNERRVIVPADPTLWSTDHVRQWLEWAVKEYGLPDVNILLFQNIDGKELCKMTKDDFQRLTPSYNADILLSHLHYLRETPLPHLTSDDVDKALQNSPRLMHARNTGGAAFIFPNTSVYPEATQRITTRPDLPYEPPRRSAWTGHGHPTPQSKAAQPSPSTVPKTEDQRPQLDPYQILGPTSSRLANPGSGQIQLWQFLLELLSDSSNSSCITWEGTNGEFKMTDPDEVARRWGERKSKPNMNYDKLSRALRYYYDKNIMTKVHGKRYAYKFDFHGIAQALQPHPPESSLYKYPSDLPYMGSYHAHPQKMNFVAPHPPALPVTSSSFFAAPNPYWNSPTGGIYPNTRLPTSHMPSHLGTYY
# Summary of the method: as §1
# ELF1 = ELF1 (Homo sapiens, UniProt P32519 1-619); settings: protein: recombinant; tags: N-terminal GST; dsDNA, one strand shown
# ELF1, sequence (P32519 whole entry): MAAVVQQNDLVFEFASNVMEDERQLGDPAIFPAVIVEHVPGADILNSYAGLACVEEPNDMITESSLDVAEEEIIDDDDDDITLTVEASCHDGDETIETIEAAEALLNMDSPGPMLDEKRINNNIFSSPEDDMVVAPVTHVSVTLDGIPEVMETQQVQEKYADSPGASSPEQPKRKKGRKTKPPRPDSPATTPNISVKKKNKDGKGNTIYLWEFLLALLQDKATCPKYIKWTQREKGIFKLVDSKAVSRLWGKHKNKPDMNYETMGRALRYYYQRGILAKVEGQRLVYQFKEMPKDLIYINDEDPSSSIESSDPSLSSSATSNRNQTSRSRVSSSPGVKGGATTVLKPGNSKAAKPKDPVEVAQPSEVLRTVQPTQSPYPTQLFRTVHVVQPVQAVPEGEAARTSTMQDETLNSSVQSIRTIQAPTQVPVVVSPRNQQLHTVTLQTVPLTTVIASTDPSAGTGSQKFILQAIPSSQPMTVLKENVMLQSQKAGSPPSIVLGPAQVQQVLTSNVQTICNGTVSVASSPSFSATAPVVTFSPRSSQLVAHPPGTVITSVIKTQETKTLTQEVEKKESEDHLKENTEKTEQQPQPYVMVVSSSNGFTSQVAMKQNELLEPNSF
# Summary of the method: as §1
# EHF = target: T5, EHF (Homo sapiens, UniProt Q9NZC4 1-300); settings: protein: recombinant; tags: N-terminal GST; dsDNA, one strand shown
# T5 sequence: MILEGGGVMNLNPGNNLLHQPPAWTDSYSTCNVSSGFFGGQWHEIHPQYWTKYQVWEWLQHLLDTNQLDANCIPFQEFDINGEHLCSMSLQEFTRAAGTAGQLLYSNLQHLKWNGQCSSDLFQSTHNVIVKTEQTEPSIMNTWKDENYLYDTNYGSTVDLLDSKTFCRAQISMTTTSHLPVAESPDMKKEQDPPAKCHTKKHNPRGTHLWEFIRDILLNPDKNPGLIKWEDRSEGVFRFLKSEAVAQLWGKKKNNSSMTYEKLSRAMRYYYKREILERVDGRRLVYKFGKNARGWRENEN
# Summary of the method: as §1
# SPI1 = SPI1 (Homo sapiens, UniProt P17947 1-270); settings: protein: recombinant; tags: N-terminal GST; dsDNA, one strand shown
# Summary of the method: as §1
# SPIB = SPIB (Homo sapiens, UniProt Q01892 1-262); settings: protein: recombinant; tags: N-terminal GST; dsDNA, one strand shown
# SPIB, sequence (Q01892 whole entry): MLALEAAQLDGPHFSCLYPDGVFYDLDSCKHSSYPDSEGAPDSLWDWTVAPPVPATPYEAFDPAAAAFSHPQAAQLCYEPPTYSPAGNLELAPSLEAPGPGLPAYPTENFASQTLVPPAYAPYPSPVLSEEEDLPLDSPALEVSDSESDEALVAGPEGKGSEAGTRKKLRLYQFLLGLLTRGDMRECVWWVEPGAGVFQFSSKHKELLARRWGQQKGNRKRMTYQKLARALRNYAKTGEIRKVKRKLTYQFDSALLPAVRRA
# Summary of the method: as §1
# ELK3 = target: T6, ELK3 (Homo sapiens, UniProt P41970 1-407); settings: protein: recombinant; tags: N-terminal GST; dsDNA, one strand shown
# T6 sequence: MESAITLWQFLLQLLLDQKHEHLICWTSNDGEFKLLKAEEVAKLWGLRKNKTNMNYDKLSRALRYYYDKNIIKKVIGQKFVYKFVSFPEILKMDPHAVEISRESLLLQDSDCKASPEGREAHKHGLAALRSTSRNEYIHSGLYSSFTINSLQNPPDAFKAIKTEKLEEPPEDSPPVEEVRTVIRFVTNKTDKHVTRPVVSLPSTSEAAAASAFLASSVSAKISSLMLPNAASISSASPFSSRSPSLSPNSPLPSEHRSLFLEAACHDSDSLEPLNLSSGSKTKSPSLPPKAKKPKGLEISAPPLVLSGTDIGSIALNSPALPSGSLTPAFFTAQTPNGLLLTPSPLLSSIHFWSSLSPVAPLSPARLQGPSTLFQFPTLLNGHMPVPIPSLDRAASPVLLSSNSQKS
# Summary of the method: as §1
# FEV = target: T7, FEV (Homo sapiens, UniProt Q99581 1-238); settings: protein: recombinant; tags: N-terminal GST; dsDNA, one strand shown
# T7 sequence: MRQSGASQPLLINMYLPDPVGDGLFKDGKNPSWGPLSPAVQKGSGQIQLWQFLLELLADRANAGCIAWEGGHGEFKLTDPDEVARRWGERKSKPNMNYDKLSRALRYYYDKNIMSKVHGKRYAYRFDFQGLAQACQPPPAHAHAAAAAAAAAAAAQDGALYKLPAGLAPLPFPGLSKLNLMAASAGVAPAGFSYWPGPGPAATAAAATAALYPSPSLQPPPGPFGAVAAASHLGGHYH
# Summary of the method: as §1
# ETV5 = ETV5 (Homo sapiens, UniProt P41161 1-510); settings: protein: recombinant; tags: N-terminal GST; dsDNA, one strand shown
# ETV5, sequence (P41161 whole entry): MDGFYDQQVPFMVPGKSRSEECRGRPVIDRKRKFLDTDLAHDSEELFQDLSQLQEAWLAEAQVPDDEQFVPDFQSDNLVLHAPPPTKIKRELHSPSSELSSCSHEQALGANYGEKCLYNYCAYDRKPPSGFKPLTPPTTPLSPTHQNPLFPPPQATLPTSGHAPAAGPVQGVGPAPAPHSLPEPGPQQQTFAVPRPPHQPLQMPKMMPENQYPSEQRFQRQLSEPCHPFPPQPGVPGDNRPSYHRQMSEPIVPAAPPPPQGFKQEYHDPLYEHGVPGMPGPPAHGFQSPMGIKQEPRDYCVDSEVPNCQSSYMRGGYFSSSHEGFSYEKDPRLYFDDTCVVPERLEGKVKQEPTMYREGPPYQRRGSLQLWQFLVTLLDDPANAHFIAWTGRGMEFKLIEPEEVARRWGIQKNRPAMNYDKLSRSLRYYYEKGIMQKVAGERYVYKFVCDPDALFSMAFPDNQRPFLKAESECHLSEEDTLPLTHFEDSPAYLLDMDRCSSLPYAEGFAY
# Summary of the method: as §1
# HSF1 = HSF1 (Homo sapiens, UniProt Q00613 1-529); settings: protein: recombinant; tags: N-terminal GST; chain copies: 3; dsDNA, one strand shown
# HSF1, sequence (Q00613 whole entry): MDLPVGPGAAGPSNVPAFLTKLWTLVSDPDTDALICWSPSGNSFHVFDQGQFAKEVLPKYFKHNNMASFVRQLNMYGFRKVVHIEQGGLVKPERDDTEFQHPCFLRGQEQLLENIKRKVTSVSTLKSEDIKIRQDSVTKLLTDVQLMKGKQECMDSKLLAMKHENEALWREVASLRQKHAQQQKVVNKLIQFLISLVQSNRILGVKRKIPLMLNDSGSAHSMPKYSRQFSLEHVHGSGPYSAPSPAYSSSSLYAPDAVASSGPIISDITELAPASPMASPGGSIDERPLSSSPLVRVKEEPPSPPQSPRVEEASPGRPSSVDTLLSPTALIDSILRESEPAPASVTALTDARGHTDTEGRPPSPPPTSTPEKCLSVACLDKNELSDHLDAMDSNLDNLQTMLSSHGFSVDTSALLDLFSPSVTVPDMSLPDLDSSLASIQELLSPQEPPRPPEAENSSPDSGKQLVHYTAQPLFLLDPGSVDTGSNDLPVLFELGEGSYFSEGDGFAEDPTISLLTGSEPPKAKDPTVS
# Summary of the method: as §1
# SPIC = target: T8, SPIC (Homo sapiens, UniProt Q8N5J4 1-248); settings: protein: recombinant; tags: N-terminal GST; dsDNA, one strand shown
# T8 sequence: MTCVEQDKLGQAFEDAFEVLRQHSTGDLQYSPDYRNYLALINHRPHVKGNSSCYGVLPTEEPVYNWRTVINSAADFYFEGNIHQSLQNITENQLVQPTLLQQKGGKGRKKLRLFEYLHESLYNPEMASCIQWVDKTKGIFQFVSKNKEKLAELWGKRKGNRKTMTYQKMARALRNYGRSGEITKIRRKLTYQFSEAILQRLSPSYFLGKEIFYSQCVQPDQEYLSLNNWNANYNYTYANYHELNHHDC
# Summary of the method: as §1
# ELF4 = ELF4 (Homo sapiens, UniProt Q99607 1-663); settings: protein: recombinant; tags: N-terminal GST; dsDNA, one strand shown
# ELF4, sequence (Q99607 whole entry): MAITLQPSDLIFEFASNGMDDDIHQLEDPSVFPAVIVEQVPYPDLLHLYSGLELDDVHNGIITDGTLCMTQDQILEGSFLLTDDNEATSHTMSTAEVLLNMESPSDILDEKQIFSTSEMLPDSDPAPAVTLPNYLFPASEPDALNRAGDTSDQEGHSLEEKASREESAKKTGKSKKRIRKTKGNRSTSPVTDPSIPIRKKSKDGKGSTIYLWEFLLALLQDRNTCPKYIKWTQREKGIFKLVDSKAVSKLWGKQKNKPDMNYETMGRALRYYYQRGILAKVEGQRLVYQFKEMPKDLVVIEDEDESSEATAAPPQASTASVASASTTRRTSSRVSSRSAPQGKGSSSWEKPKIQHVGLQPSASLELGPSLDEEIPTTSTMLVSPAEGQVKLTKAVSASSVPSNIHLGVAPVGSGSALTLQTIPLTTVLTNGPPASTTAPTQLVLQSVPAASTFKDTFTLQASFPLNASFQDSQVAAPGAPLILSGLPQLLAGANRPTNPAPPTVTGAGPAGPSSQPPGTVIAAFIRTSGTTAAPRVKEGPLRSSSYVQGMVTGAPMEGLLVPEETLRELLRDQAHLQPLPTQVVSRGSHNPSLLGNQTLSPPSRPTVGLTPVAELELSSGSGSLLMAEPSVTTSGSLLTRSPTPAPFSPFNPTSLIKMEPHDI
# Summary of the method: as §1
# ELK4 = target: T9, ELK4 (Homo sapiens, UniProt P28324-2 1-405); settings: protein: recombinant; tags: N-terminal GST; dsDNA, one strand shown
# T9 sequence: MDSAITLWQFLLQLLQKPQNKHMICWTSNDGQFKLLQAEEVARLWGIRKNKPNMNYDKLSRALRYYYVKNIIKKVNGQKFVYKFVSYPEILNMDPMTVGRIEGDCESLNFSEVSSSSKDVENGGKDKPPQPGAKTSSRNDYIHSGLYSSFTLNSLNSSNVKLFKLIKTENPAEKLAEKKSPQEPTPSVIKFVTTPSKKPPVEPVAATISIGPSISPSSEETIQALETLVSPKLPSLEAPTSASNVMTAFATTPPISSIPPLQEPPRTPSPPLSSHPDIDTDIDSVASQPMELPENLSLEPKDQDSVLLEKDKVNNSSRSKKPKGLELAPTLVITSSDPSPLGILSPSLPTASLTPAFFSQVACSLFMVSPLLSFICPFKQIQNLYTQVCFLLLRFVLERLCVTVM
# Summary of the method: as §1
# ETV2 = target: T10, ETV2 (Homo sapiens, UniProt O00321 1-342); settings: protein: recombinant; tags: N-terminal GST; dsDNA, one strand shown
# T10 sequence: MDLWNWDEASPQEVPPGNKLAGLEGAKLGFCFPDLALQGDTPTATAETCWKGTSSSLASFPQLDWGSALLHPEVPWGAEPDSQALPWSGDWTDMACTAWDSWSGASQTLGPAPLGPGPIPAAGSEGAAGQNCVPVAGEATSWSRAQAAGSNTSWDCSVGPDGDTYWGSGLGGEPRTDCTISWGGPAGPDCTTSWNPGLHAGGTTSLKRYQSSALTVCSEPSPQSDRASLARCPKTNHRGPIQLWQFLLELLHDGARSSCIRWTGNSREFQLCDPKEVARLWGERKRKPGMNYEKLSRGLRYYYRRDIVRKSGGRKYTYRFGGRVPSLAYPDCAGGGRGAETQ
# Summary of the method: as §1
# ELF3 = target: T11, ELF3 (Homo sapiens, UniProt P78545 1-371); settings: protein: recombinant; tags: N-terminal GST; dsDNA, one strand shown
# T11 sequence: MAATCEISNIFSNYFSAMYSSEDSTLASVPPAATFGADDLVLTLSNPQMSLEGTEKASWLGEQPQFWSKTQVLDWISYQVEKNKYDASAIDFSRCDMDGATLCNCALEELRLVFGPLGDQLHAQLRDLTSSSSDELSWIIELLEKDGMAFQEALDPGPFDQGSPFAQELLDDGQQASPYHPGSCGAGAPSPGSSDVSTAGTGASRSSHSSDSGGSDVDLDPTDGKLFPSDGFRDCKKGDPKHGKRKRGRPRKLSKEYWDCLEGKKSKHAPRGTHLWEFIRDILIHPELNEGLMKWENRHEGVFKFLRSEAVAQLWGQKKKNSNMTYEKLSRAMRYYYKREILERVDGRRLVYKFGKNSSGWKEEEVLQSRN
# Summary of the method: as §1
# CRX = CRX (Homo sapiens, UniProt O43186 1-299); settings: protein: recombinant; tags: N-terminal GST; dsDNA, one strand shown
# CRX, sequence (O43186 whole entry): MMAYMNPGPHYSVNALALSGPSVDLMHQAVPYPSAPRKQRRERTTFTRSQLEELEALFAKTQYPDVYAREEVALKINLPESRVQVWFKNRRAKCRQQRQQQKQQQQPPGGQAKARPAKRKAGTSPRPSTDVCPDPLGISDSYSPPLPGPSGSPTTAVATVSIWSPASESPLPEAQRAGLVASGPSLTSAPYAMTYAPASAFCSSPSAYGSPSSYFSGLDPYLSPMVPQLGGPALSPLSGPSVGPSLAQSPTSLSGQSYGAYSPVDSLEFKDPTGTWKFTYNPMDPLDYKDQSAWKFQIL
# Summary of the method: as §1
# ETV1 = ETV1 (Homo sapiens, UniProt P50549 1-477); settings: protein: recombinant; tags: N-terminal GST; dsDNA, one strand shown
# ETV1, sequence (P50549 whole entry): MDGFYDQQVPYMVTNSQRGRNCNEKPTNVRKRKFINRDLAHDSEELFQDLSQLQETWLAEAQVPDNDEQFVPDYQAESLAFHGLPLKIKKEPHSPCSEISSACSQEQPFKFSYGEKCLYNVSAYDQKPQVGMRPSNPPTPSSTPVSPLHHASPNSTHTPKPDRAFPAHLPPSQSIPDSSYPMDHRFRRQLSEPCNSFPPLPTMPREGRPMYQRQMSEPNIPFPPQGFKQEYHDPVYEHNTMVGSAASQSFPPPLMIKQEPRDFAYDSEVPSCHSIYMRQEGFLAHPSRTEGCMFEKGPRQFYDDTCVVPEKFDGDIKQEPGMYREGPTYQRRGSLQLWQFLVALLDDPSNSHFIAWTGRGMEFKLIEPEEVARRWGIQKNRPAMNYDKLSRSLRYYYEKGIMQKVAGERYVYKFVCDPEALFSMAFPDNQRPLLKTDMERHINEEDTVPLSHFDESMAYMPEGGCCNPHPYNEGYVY
# Summary of the method: as §1
sequence,measurement,setting,value
GACCTA,binding signal,FLI1,"1.18 fold enrichment (6-mer frequency, TF over GST control)"
same,binding signal,ELK1,"1.07 fold enrichment (6-mer frequency, TF over GST control)"
same,binding signal,GABPA,"1.17 fold enrichment (6-mer frequency, TF over GST control)"
same,binding signal,ERG,"1.11 fold enrichment (6-mer frequency, TF over GST control)"
same,binding signal,ELF1,"1.21 fold enrichment (6-mer frequency, TF over GST control)"
same,binding signal,EHF,"1.15 fold enrichment (6-mer frequency, TF over GST control)"
same,binding signal,SPI1,"1.02 fold enrichment (6-mer frequency, TF over GST control)"
same,binding signal,SPIB,"1.08 fold enrichment (6-mer frequency, TF over GST control)"
same,binding signal,ELK3,"1.21 fold enrichment (6-mer frequency, TF over GST control)"
same,binding signal,FEV,"1.17 fold enrichment (6-mer frequency, TF over GST control)"
same,binding signal,ETV5,"1.2 fold enrichment (6-mer frequency, TF over GST control)"
same,binding signal,HSF1,"1.06 fold enrichment (6-mer frequency, TF over GST control)"
same,binding signal,SPIC,"1.18 fold enrichment (6-mer frequency, TF over GST control)"
same,binding signal,ELF4,"1.24 fold enrichment (6-mer frequency, TF over GST control)"
same,binding signal,ELK4,"1.14 fold enrichment (6-mer frequency, TF over GST control)"
same,binding signal,ETV2,"1.26 fold enrichment (6-mer frequency, TF over GST control)"
same,binding signal,ELF3,"1.06 fold enrichment (6-mer frequency, TF over GST control)"
same,binding signal,CRX,"1.07 fold enrichment (6-mer frequency, TF over GST control)"
same,binding signal,ETV1,"1.16 fold enrichment (6-mer frequency, TF over GST control)"
